MARV entry inh: inhibitors of Marburg virus binding or cell entry; Marburg virus pseudotyped entry inhibition, cell reporter; Potency, µM (series often up to 37.8 µM), for the others: at the top dose activity change, negative = inhibition, most hits filed as inhibitors; actives 1.8% (n = 300,000); calls by dose curve; tested in HEK293 cells; note: potency is the fitted concentration of half-maximal effect
HCV inhibitor: HCV inhibition; Huh7.5.1 HCVcc-Cre infection, luciferase reporter, 44 h; actives 3.4% (n = 340,000); Potency, µM (top dose mostly 41.8 µM), inactives show at the top dose activity change, negative = inhibition, most hits filed as inhibitors; AID 651820; active = well fitted inhibition curve with a large enough effect; inconclusive = small, poorly fitted or top-dose-only effect, or another doubt; inactive = no such curve, though single readings can be large or run the other way; note: potency is the fitted concentration of half-maximal effect
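After 44 h co-culture of compound, cells and HCVcc-Cre (~0.5 moi), substrate is added for 15 min at room temperature and luciferase measured over 15 sec. Cells were seeded at 1,000/well and pre-cultured 4 h.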
VACV Venus inh: vaccinia inhibition (Venus reporter) | Vaccinia virus Venus reporter expression, fluorescence | Potency, µM (top dose mostly 36.5 µM), inactives show at the highest dose activity change, negative = inhibition, actives largely listed as inhibitors | actives 0.46% (n = 330,000) | AID 720580; calls by dose curve; tested in A549 cells; note: potency is the fitted concentration of half-maximal effect; nearly all actives have a fitted effect of over 30% in size
HCMV inh: human cytomegalovirus inhibition; HFF cells, HCMV-luciferase reporter, 72 h; active compounds read low; activity change, negative = inhibition, % at 57.5 µM; actives 4.5% (n = 410,000); AID 1259415; in the data active = activity change below about -60%; inconclusive = no clear call, values can overlap the other calls; inactive = above about -39%
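Steps: HFFs plated, 16 h 37C; compounds added; HCMV-luciferase added to MOI 1 PFU/cell; 72 h 37C; OneGlo reagent, 5 min room temperature; luminescence read, normalized to controls.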
VACV mCherry inh: vaccinia inhibition (mCherry reporter). Vaccinia virus mCherry reporter infection, fluorescence. Potency, µM (highest dose often 36.5 µM), for the others: at the highest dose activity change, negative = inhibition, hits mostly inhibitors. actives 0.63% (n = 310,000). AID 720579; calls by dose curve; tested in A549 cells; note: potency is the fitted concentration of half-maximal effect; nearly all actives have a fitted effect of over 35% in size
Lassa entry inh: Lassa virus entry inhibition; Lassa virus pseudotype entry inhibition, cell reporter; actives 1.2% (n = 300,000); Potency, µM (titrated, usually from 37.9 µM), for inactives: at the highest dose activity change, negative = inhibition, actives largely listed as inhibitors; calls by dose curve; tested in HEK293 cells; note: potency is the fitted concentration of half-maximal effect; nearly all actives have a fitted effect of over 50% in size
Starred values were filed as active, the others as inactive; i = inactive; ? = inconclusive; · = not tested or not shown; + = active, no number; ! = a repeat was not active; [ ] = dose if it differs, or a comment. Shown are actives, neighbours in structure and some others; about 7.8% of the full set was active somewhere. % is set by controls: 0 for no effect and ±100 for the full control effect.

SMILES	MARV entry inh	HCV inhibitor	VACV Venus inh	HCMV inh	VACV mCherry inh	Lassa entry inh
NC[C@@H](O)c1ccc(O)c(O)c1	14.1µM*	·	-5.6%	·	i	·
Cc1nn2cc(-c3cccc(Cl)c3)cnc2c1Cl	4.47µM*	0.4%	-22.7%	61.9	-12.9%	?
O=C(O)c1cc(N/N=C/c2ccc3c(c2)OCCO3)ccc1Cl	?	0.1%	0.7%	162.8	-10.6%	1.58µM*
COc1ccc(NC(=O)C2=C(C)Nc3ncnn3C2c2sccc2C)cc1 (stereo not given)	·	·	-13.0%	-4.7	-1.7%	-5.2%[46.1 µM]
C[C@H]1CCCCO[C@@H](CN(C)CC2CC2)[C@@H](C)CN([C@@H](C)CO)C(=O)c2cc(NS(=O)(=O)c3ccccc3)ccc2O1	·	·	·	-27.1	·	·
c1ccc(CNCCC(Cc2ccccc2)c2ccco2)cc1 (stereo not given)	?	3.8%	-24.8%	24.3	?	?
CCOC(=O)c1ccc(N2C(=O)c3[nH]nc(-c4ccc(OCC)cc4)c3C2c2ccc(OC)cc2OC)cc1 (stereo not given)	?	·	-27.8%	8.4	-29.9%	?
COc1cccc2sc(N(Cc3cccnc3)C(=O)C3COc4ccccc4O3)nc12 (stereo not given)	·	·	-7.1%	0.0	-16.1%	-12.3%[46.1 µM]
O=C(CCC1N=C2c3ccccc3N=C(SCc3cccc(Cl)c3)N2C1=O)N1CCN(c2ccccc2)CC1 (stereo not given)	?	·	?	-34.7	8.91µM*	-20.9%[46.1 µM]
COc1cc2c(cc1Nc1nc(Nc3ccsc3C(N)=O)c3cc[nH]c3n1)N(C(=O)CN(C)C)CCC2(C)C	·	·	·	·	·	0.499µM*
CCOC(=O)Cn1nc(-c2ccc(C)cc2)ccc1=O	14.7%	19.1%	·	29.6	·	1.8%
Cc1ccc([N+](=O)[O-])cc1Nc1nc(N2CCOCC2)nc(N2CCOCC2)n1	?	-5.9%	-2.5%	-69.6*	-2.3%	20.6%[46.1 µM]
CCc1ccc(NC(=O)C2CCN(S(=O)(=O)c3cccs3)CC2)cc1	-9.3%[46.1 µM]	4.47µM*	-29.3%	-64.6*	-7.4%	?
CC(=O)CSc1nc2ccc(Nc3nc(N4CCOCC4)nc(N4CCOCC4)n3)cc2s1	?	31.6µM*	·	-13.3	·	-12.7%
Clc1ccc(-c2csc3ncnc(NCCN4CCOCC4)c23)cc1	?	?	?	-75.0*	-27.3%	?
CC1CCN(C(=O)CSc2c3c(nc4ccc(Cl)cc24)CCCC3)CC1	22.1%[46.1 µM]	·	-17.4%	-39.1	-8.0%	1.2%[46.1 µM]
Cc1cccc(CN2C(=O)N(c3ccc(C(C)C)cc3)S(=O)(=O)c3ccccc32)c1	·	·	-3.6%	-68.9*	-7.6%	?
Cc1cc(C(=O)COC(=O)c2n[nH]c3ccccc23)c(C)n1CC1CCCO1 (stereo not given)	7.08µM*	?	-17.8%	7.4	i	?
CCN1CCN(c2sc(S(C)(=O)=O)nc2S(=O)(=O)c2ccc(C)cc2)CC1	·	?	·	-91.1*	·	·
CCCc1cc(-c2nc(N)ncc2-c2csc(C)n2)c(O)cc1OC	·	0.7%	·	-17.6	·	·
O=C(O)c1cccc(N/N=C/c2ccc(-c3ccccc3)cc2)c1	?	2.8%	-16.1%	109.3	-27.2%	8.91µM*
Cc1cccc(N2CCN(c3c4c(nc5nncn35)CCC4)CC2)c1C	-5.9%[46.1 µM]	·	-7.8%	?	-10.7%	17.3%[46.1 µM]
COc1ccccc1N1CCN(C(=O)c2cc(CC(C)C)on2)CC1	7.7%[46.1 µM]	·	10.6%	-3.6	-8.6%	27.6%[46.1 µM]
O=S(=O)(NC1CCCCC1N1CCN(c2ccc(F)cc2)CC1)c1ccccc1 (stereo not given)	·	?	·	+	·	·
COc1ccc2nc(C)cc(Sc3nc4ccccc4s3)c2c1	?	?	1.41µM*	-98.6*	0.794µM*	15.8µM*
SMILES	MARV entry inh	HCV inhibitor	VACV Venus inh	HCMV inh	VACV mCherry inh	Lassa entry inh
COc1ccc(CN2CCc3c(c(=O)n4ncc(C(=O)N5CCN(c6ccccc6OC)CC5)c4n3C)C2)cc1	·	·	?	-84.3*	-18.9%[7.34 µM]	?
COc1ccccc1NC(=O)COc1ccccc1C(=O)c1cnn(-c2ccccc2)c1	-5.4%	-28.3%	·	21.9	·	·
CCC(C(=O)NCCc1ccccc1)n1nc(C)n2c(cc3sccc32)c1=O (stereo not given)	3.6%[46.1 µM]	·	-11.5%	-7.7	-5.8%	·
CC(C)(C)c1ccc(OCC(=O)Nc2ccc(S(=O)(=O)Nc3ncccn3)cc2)cc1	·	·	3.0%	10.9	-11.6%	-34.1%[46.1 µM]
CCOC(=O)C1=C[C@@H](C(C)(C)C)N(S(=O)(=O)c2ccc([N+](=O)[O-])cc2)[C@H]1c1ccccc1	·	·	-5.5%	-74.6*	i	·
Cc1ccc(N(CC(O)Cn2c3ccccc3c3ccccc32)S(C)(=O)=O)cc1 (stereo not given)	?	-1.5%	7.3%	59.2	-7.2%	-15.9%
COc1ccc(C)cc1NC(=O)C1CCC(CNS(=O)(=O)c2ccc3c(c2)CCCC(=O)N3)CC1 (stereo not given)	·	·	?	39.0	-20.0%	0.1%[46.1 µM]
Cc1ccc(CN(Cc2cccn2-c2nnc(N3CCCC3=O)s2)C(=O)Nc2cc(C)cc(C)c2)cc1	10.6%[46.1 µM]	·	-1.5%	15.6	-7.9%	·
O=c1[nH]c(CN2CCN(S(=O)(=O)/C=C/c3ccccc3)CC2)nc2cc(Cl)ccc12	?	-14.7%	11.2µM*	-36.6	?	?
COc1cc2nc(N(CCCN(C)C)C(=O)c3ccc(S(=O)(=O)N4CCc5ccccc54)cc3)sc2cc1OC	?	?	-11.8%	8.7	i	?
COc1ccccc1NC(=O)Nc1nc(CC(=O)N2CCN(c3ccc(F)cc3)CC2)cs1	11.2µM*	11.2µM*	-28.4%	-23.0	?	?
Cc1ccc(Nc2c(-c3ccccn3)nc3cc(C)ccn23)cc1	?	2.82µM*	?	0.0	?	?
CCNC(=S)NS(=O)(=O)c1ccc(CC)cc1	?	27.7%	·	-94.6*	·	0.0%
CNc1oc(Cc2cccc3ccccc23)nc1C#N	-11.5%	-3.3%	-18.3%	-23.3	-7.2%	-0.9%
CC(=O)c1ccc2c3c(cccc13)CC2	17.4%[46.1 µM]	-14.6%	-9.0%	13.4	i	-2.2%
COc1ccc(C(=O)COC(=O)c2cccc(NC(=O)c3ccc(OC)c(OC)c3)c2)cc1	-24.5%[46.1 µM]	·	-17.3%	26.6	-22.2%	?
CCc1cccc(CC)c1N(COC)C(=O)Cn1cnc2ccccc21	?	22.5%	-5.5%	?	-8.6%	-10.8%[46.1 µM]
Cc1ccc(N2C(N)=C(C#N)C(c3cccnc3)C3=C2CCCC3=O)cc1 (stereo not given)	-23.4%	-7.3%	-5.0%	3.4	-0.2%[1.46 µM]	-17.0%
Cc1ccc(C(=O)c2cncc(Br)c2)cc1	6.8%	-8.3%	·	-71.1*	·	9.2%
O=C(NCCCNc1ccnc2cc(Cl)ccc12)c1ccccc1F	·	10µM*	·	-34.0	·	·
CCC(C(=O)Nc1sc(C(N)=O)c(C)c1C(=O)OC)c1ccccc1 (stereo not given)	12.6µM*	-35.8%	-22.3%	11.6	-11.1%	·
CCCCCCn1c(=O)n2n(c1=O)[C@@H]1CN(S(=O)(=O)c3ccc(C)cc3)C[C@]1(O)[C@@H](OC(=O)Nc1cccs1)C2	·	·	?	44.4	-27.8%	·
CCc1ccccc1NC(=O)N1CCN(c2nnc(C)c3c(C)n(-c4ccccc4)nc23)CC1	·	·	-28.6%	-15.5	-24.2%	26.0%[46.1 µM]
O=S(=O)(NCC(c1ccco1)N1CCN(c2ccc(F)cc2)CC1)c1ccc2c(c1)OCCO2 (stereo not given)	?	?	-19.6%	-74.8*	?	?
O=C1NC(=O)C(Cc2ccccc2F)(C2CCN(Cc3cccn3-c3cccnc3)CC2)N1 (stereo not given)	·	·	0.0%	·	i	·

Bioassay records: PubChem, National Center for Advancing Translational Sciences (NCATS)
